Here are results for 62 compounds from PubChem BioAssay AID778 (Sanford-Burnham Center for Chemical Genomics, 2007).

Among all 96,000 compounds or so, about 20,000 (21%) were called active.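 How the source made its calls: active means CYP2C19 inhibition above a set limit at 5 µM in the primary screen (cut at about 50% in these data); inactive means the rest.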 The list is a sample of the results.

The target in this test is Cytochrome P450 2C19 (Homo sapiens) (UniProt P33261). The experiment in a line: blockers of cytochrome P450 2C19 activity – biochemical, luminescence, ADME assay, primary screen (AID 778).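 Further: plate controls were negative control wells for no effect and 2.5 mM tranylcypromine positive control for full effect.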 The following applies: CYP2C19 Supersomes, luciferin-H EGE luminescence, 30 min; at 5 µM; active compounds read high.
Cytochrome P450 2C19 (Homo sapiens), sequence (P33261 whole entry, looked up): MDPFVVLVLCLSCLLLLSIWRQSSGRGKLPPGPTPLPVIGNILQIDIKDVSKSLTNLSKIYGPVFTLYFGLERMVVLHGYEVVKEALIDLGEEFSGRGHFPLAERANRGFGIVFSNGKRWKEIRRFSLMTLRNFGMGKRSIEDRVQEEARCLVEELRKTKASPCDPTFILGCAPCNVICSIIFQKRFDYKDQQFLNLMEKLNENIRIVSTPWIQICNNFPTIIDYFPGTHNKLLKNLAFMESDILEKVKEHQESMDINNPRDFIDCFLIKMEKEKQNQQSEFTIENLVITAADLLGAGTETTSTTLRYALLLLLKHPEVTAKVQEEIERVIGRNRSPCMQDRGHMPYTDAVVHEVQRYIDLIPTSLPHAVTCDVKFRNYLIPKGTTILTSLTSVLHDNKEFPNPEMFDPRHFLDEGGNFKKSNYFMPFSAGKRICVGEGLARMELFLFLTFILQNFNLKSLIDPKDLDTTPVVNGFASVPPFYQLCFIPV
Regarding `N#Cc1c(/N=C/N2CCCC2)oc(-c2ccccc2)c1-c1ccccc1`, the inhibition (in general, the change of the read-out against control, counted positive when it falls) is 45.7% (inactive).

`COc1cc(C2C3C(=O)N(c4ccccc4)C(=O)C3ON2c2ccccc2)ccc1O` (configuration not stated): the inhibition is 58.5% (active). As to `O=C(Nc1cccc(-c2nnc(-c3ccccc3)o2)c1)C1CCCO1` (configuration not stated), the inhibition is 71.9% (active). The result for `COC(=O)c1ccc(C(=O)Nc2cc(Cl)ccc2Cl)cc1NC(=O)c1ccccc1C` reads 4.7% (inactive); that for `COc1ccc(S(=O)(=O)N2CCC(C(=O)N3CCc4ccccc4C3)CC2)cc1OC`, 53.6% (active); that for `CCCOc1ccc(N2C(=O)CC(N(CCc3ccc(S(N)(=O)=O)cc3)C(C)=O)C2=O)cc1` (configuration not stated), -16.6% (inactive). Consider `COC(=O)C1=C(N)Oc2cc(C)oc(=O)c2C1c1cccnc1` (configuration not stated), for which the inhibition was 38.3% (inactive).

On to `COc1ccccc1-c1cc(C(=O)NCCCn2ccnc2)no1`, for which the inhibition is 78.5% (active). Then `O=C(c1ccco1)N1CCN(C(=O)C2CC(c3ccc(F)cc3)=NO2)CC1` (configuration not stated), with 5.3% (inactive); and `CCOc1[nH]n(-c2ccc(Cl)cc2)c(=O)c1C=Nc1ccc(O)cc1`, with 13.5% (inactive); and `CC(=O)NC(C)(C)C1CC=C(C)/C(=N\O)C1` (configuration not stated), with 2.5% (inactive). The result for `O=C(O)C1CCN(C(=O)OCc2ccccc2)CC1` reads 31.9% (inactive); that for `CCOC(=O)c1ccccc1NC(=O)CC1Nc2ccccc2NC1=O` (configuration not stated), 8.5% (inactive). Consider `CC(=O)c1c(C)n([O-])c2ccccc2[n+]1=O`, for which the inhibition was -0.9% (inactive). The result for `CCOC(=O)c1c(C)[nH]c(C(=O)COc2ccc3c(c2)OCO3)c1C` reads 78.4% (active); that for `O=C1c2ccccc2C(O)N1Cc1ccccc1Cl` (configuration not stated), 80.7% (active); that for `O=C(Nc1ccccc1)N(Cc1cccnc1)Cc1ccco1`, 76.4% (active). On to `CCN(CC)C(=O)CN(c1cccc(OC)c1)S(=O)(=O)c1ccc(C)cc1`, for which the inhibition was 64.9% (active).

Consider `O=C(c1cc(-c2cccs2)on1)N1CCCCC1`, for which the inhibition was 14.3% (inactive). For `Cc1[nH]nc(-c2ccc(OCc3cnn(-c4ccccc4)c3)cc2O)c1Oc1ccc(Cl)cc1`, the inhibition was 20.9% (inactive).

In the case of `Cc1cc(C(=O)COC(=O)c2cccs2)c(C)n1-c1c(C)n(C)n(-c2ccccc2)c1=O`, the inhibition is -0.8% (inactive). Take `Cc1ccc(S(=O)(=O)Cn2nnnc2CN2CCN(Cc3ccc4c(c3)OCO4)CC2)cc1`: the inhibition was 24.5% (inactive). Then `C=CCn1c(SCC(=O)/C(C#N)=C(\C)N)nc2sc(C)c(C)c2c1=O`, with 6.6% (inactive); and `CCCS(=O)(=O)N1CCN(C(=O)c2cccs2)CC1`, with 11% (inactive). Then `Cc1nc(C)c(C(=O)N(c2ccc(C)c(C)c2)C(C(=O)NCc2ccco2)c2ccccc2)s1` (configuration not stated), with 7.8% (inactive); and `N#Cc1nc(Cc2ccccc2)oc1NCCc1ccccc1`, with 64.7% (active); and `COCCOC(=O)C1=C(C)N=c2s/c(=C\c3cccs3)c(=O)n2C1c1cccs1` (configuration not stated), with 45.2% (inactive).

Turning to `O=C(Nc1ccccc1Cl)N1CCN(c2ccc3nncn3n2)CC1`, the inhibition was 24.1% (inactive). For `CCOC(=O)CSc1nnc(CNC(=O)Cc2ccccc2)n1-c1ccccc1OC`, the inhibition is 8.2% (inactive). The result for `Nc1nc(SCCOc2ccccc2)n[nH]1` reads 28.3% (inactive); that for `CN(CCc1ccccn1)S(=O)(=O)c1ccc2c3c(cccc13)C(=O)N2`, 93.6% (active); that for `O=C(CN1C(=O)NC2(CCCCC2)C1=O)NCCC1=CCCCC1`, 8.2% (inactive). Then `COc1cc(OC)cc(C(=O)NC2CCN(C(=O)N3c4ccccc4Sc4ccccc43)CC2)c1`, with 5.8% (inactive); and `CCOC(=O)c1cc2n(c1C)-c1ccccc1C2=O`, with 17.8% (inactive).

Consider `CCOC(=O)CSc1nnc(NC(=O)c2cccc(S(=O)(=O)N3CCCC3)c2)s1`, for which the inhibition was 2.1% (inactive). The result for `COc1ccc(C2C=C(c3ccc(Br)cc3)Nc3nc(NS(C)(=O)=O)nn32)cc1` (configuration not stated) reads 3.9% (inactive); that for `Cc1nn(CCOc2ccccc2)c(=O)n1-c1ccccc1F`, 53.1% (active); that for `O=C(CSc1ccc(/C=N/NC(=O)c2cccc(F)c2)o1)Nc1ccccc1`, 17.1% (inactive). The result for `CCOC(=O)c1cc(NC(=O)c2ccc(Cl)cc2)c(=O)oc1-c1ccccc1` reads 6.8% (inactive); that for `Cc1ccc(C(c2nnnn2C(C)(C)C)N2CCc3ccccc3C2)cc1` (configuration not stated), 14.4% (inactive). Regarding `CCN(CC)CCNC(=O)C1c2ccccc2C(=O)N(C)C1c1cn(C)c2ccccc12` (configuration not stated), the inhibition is -5.9% (inactive). Consider `c1ccc(CSc2nnc(-c3ccco3)c(-c3ccco3)n2)cc1`, for which the inhibition is 44.4% (inactive). In the case of `COc1ccc(N(CCC#N)S(=O)(=O)c2ccc(Cl)cc2)cc1`, the inhibition was 49.6% (inactive). Turning to `Cc1nonc1OCCn1nnnc1N`, the inhibition is 4% (inactive). Then `C=CCOc1ccc(/C=N/n2cncn2)cc1OC`, with 96.6% (active); and `O=S1(=O)CCN(Cc2ccccc2Cl)CC1`, with 35.5% (inactive); and `Cn1c(C(=O)NCCCN2CCCCC2)cc2sccc21`, with 5.3% (inactive). In the case of `Cc1ccc(S(=O)(=O)Nc2nc(C)cc(-n3nc(C)cc3C)n2)cc1`, the inhibition was 22% (inactive). For the compound `O=S(=O)(c1ccc(Br)cc1)c1nc(-c2ccccc2)oc1NCc1cccnc1`, the inhibition was 18.4% (inactive). Then `CCCOC(=O)Nc1sc2c(c1C(=O)OCC)CCC2`, with -7.3% (inactive); and `O=C1c2ccccc2C(=O)N1CC1c2ccccc2CCN1S(=O)(=O)c1ccccc1` (configuration not stated), with 36.9% (inactive). On to `CCCc1ccc(OCC(=O)NNC(=S)NC(=O)c2ccco2)cc1`, for which the inhibition is 8.7% (inactive). Regarding `CCOC(=O)C1CCN(C(=O)C2CCN(S(=O)(=O)N3CCCC3)CC2)CC1`, the inhibition is 10.9% (inactive).

On to `N#CCSc1nc2ccc(N3CCOCC3)cc2c(=O)n1CCc1ccccc1`, for which the inhibition is 12.7% (inactive). In the case of `CNC(=O)/C(=C\C=C\c1ccccc1)NC(=O)c1ccc([N+](=O)[O-])cc1`, the inhibition was 23.9% (inactive). The result for `Cc1ccc(C(c2sc3nc(C)nn3c2O)N2CCN(c3ccc(F)cc3)CC2)cc1` (configuration not stated) reads 42.9% (inactive). As for `C/C(=C\c1ccco1)C1Nc2cccc3cccc(c23)N1`, the inhibition is 72.8% (active).

For the compound `Cc1cccc(NC(=O)CSc2nnc(CCCCCNC(=O)OC(C)(C)C)o2)c1C`, the inhibition was 63.7% (active). The result for `CC(=O)Nc1ccc(NC(=O)CN2CCCC(C)C2)c(Cl)c1` (configuration not stated) reads 19.8% (inactive); that for `Cc1nn(C)cc1/C=N/NC(=O)c1sc2ccccc2c1Cl`, 37.3% (inactive); that for `O=C(NCCc1ccc2c(c1)OCCO2)c1cc2ccccc2o1`, 41.2% (inactive). In the case of `c1nc(COc2nsnc2N2CCOCC2)cs1`, the inhibition is 53.5% (active).
